About 13,000 (27%) of roughly 48,000 compounds showed an effect of 50% or more. This is one part of the list.
System: Wolbachia pipientis
Assay: Anti-Wolbachia Cell-Based Screen
Type: functional
Set-up: scale not given: in the data most compounds retested in dose-response had high values
Details: 5 µM

Row | Compound | Percent Effect
1 | C=C(C)CN1CCC(NC(=O)Nc2cc(C(N)=O)ccc2OC)CC1 | -10.13%
2 | Cc1ccc(NCc2cnc3n2CCN(c2ncccn2)CC3)nn1 | 97.55%
3 | CC1CCN(c2cc(NC(=O)C3CC3)ncn2)CC1 | 10.56%
4 | Cn1nc(CN2CCCN(C3CCCC3)CC2)c2c(Cl)cccc21 | 4.033%
5 | COc1ccc(OC)c2c(C)cc(N(C)Cc3cc(C)on3)nc12 | -2.431%
6 | CCC(CC)CNC(=O)N(C)C(C)c1ccccn1 (stereo not given) | -0.07078%
7 | CC(=O)N1CCN(Cc2ccc(C(F)(F)F)cc2F)CC(O)C1 (stereo not given) | -3.674%
8 | CS(=O)(=O)N1CCC(NC(=O)COc2cccc(Cl)c2)CC1 | 141.5%
9 | Cc1ncsc1CCC(=O)N1CCn2cccc2C1c1cccnc1 (stereo not given) | 2.617%
10 | N[C@H]1CN(C(=O)CCc2cc(Cl)no2)C[C@@H]1c1ccccc1 | 0.8182%
11 | CCS(=O)(=O)N1CC[C@@H]2[C@@H](CCC(=O)N2CCc2ccccc2)C1 | -12.22%
12 | CC(C)NC(=O)N1CCCC(c2nnc(CN3CCOCC3)n2C)C1 (stereo not given) | 7.81%
13 | O=C(c1cc(C2CC2)no1)N1C[C@H]2CC[C@@H]1CN(Cc1ccccn1)C2 | -3.322%
14 | O=C1N(CCC2CCCCC2)CCCC1(O)CNCCc1ccccc1 (stereo not given) | 4.403%
15 | COc1cccn(CC(=O)N(C)CCOc2cc(C)cc(C)c2)c1=O | -7.697%
16 | CN(C)Cc1noc2c1CN(C(=O)c1ccncc1)CC2.O=C(O)C(F)(F)F.O=C(O)C(F)(F)F | -9.47%
17 | CS(=O)(=O)NC1CCCN(Cc2ccccn2)C1 (stereo not given) | -8.857%
18 | O=C(NC1CCC1)[C@H]1CCS(=O)(=O)[C@@H]2CN(CCc3ccccc3)C[C@H]12.O=C(O)C(F)(F)F | 0.08141%
19 | COc1ccccc1CNC(C)c1cnc2cc(C)nn2c1C (stereo not given) | -25.88%
20 | CCN1Cc2cc(F)ccc2N(C(=O)C2CCC2)CCC1=O | 113.5%
21 | CN(CC1Cc2ccccc2CN1C)c1nc(N)nc2c1CCNCC2 (stereo not given) | -3.797%
22 | O=C(NC[C@H]1OC[C@@H](NC2CCC2)[C@@H]1O)c1cccs1 | 2.166%
23 | Cc1ccc(CN2CC(O)CN(C(=O)OCC(C)C)CC2=O)cc1 (stereo not given) | 102.7%
24 | c1c[nH]c(CN2CCCC(Cc3ccc(NC4CCCC4)nn3)C2)n1 (stereo not given) | 81.53%
25 | Cc1noc(C2CCC3(CCN(C(=O)C4CCOCC4)CC3)O2)n1 (stereo not given) | 108.6%

Row | Compound | Percent Effect
26 | CN(C)[C@@H]1CCN(c2ncc(F)cn2)[C@H]1Cc1ccncc1.O=C(O)C(F)(F)F.O=C(O)C(F)(F)F | 2.593%
27 | COc1cc(CNc2nc3c(c(=O)[nH]2)CCNC3)cc(OC)c1OC | -8.828%
28 | CC(C)CN(C)c1ccc(C(=O)N2CCCC2c2cnn(C)c2)cn1 (stereo not given) | -4.627%
29 | CCOc1ccc2ccccc2c1CNCC1CCS(=O)(=O)C1.Cl (stereo not given) | -1.499%
30 | CN1CCN(C(=O)[C@H]2C[C@H]3[C@H](CCN3Cc3cccs3)O2)CC1.O=C(O)C(F)(F)F.O=C(O)C(F)(F)F | 106.2%
31 | CC(C)Oc1ccccc1CNC(=O)N(C)CC(F)F | -6.331%
32 | N#Cc1cccnc1OC1CCN(C(=O)NCc2ccccc2)CC1 | 7.798%
33 | Cc1nc2c(c(C)c1CC(=O)NCc1ccco1)c(=O)[nH]n2C | 144%
34 | Cc1nnc(CN(C)CC(=O)N2CCCN(C3CCCC3)CC2)n1C | -1.28%
35 | CCCc1nc(CN2CCN(CC(O)c3ccccc3)CC2)no1 (stereo not given) | -2.88%
36 | CCOC(=O)c1coc(N2CCN(C(=O)c3cccc(OC)c3)CC2)n1 | -22.87%
37 | NC(=O)C1Cc2ccccc2CN1CCC(=O)N1CCc2ccccc21 (stereo not given) | -4.733%
38 | CC(=O)N1CCCC(Cc2cncc(Br)c2)C1 (stereo not given) | 130.8%
39 | Cc1cnc(-c2nc(C3CCCN(Cc4cccs4)C3)no2)cn1 (stereo not given) | 85.43%
40 | COCCN1CCC(c2nc3c([nH]2)CC(C)(C)CNC3=O)CC1 | -9.725%
41 | Cn1ccc(C(=O)NCc2ccc(CN3CCCC3)cc2)cc1=O | 100.9%
42 | COc1ccc(OCc2sc(C3(O)CCCNCC3)nc2C)cc1.Cl (stereo not given) | -5.149%
43 | Cc1ncsc1CN1C[C@@H]2COC[C@]2(C(=O)NC2CC(F)(F)C2)C1.O=C(O)C(F)(F)F | 20.27%
44 | O=C(NC[C@H]1C[C@@H]2CN(C(=O)c3ccno3)C[C@@H]2O1)C1CCC1 | 2.338%
45 | O=C(CNC(=O)Nc1c(F)cccc1Oc1ccccc1)NC1CC1 | -0.6876%
46 | Cc1nc(NC(=O)CCc2c(C)nc3cc(O)nn3c2C)sc1C | 101.2%
47 | CC(c1ccco1)N(C)Cc1cccc(C(=O)Nc2nccn2C)c1 (stereo not given) | 19.16%
48 | O=c1[nH]nc2c(S(=O)(=O)N3CCCCC3)cccn12 | 132.6%
49 | Cc1cccc(NC(=O)N2CCn3cnc(COCC4CC4)c3C2)c1 | 96.57%
50 | O=C(NCCC1CCCCO1)c1coc(COc2ccc(F)cc2)n1 (stereo not given) | -18.68%

Source: ChEMBL document CHEMBL3988442, “University of Dundee, Small-Polar-MMV Screening Library” (2021)
